Screens as filed in PubChem BioAssay.
The list is not random: actives were taken first. Their share in the collection is about 4.6%.
D1 ag: human D1 receptor agonism. HEK293 T-REx D1 cells, calcium flux, agonist mode. activation, % at 2 µM. 1% of 360,000 active. AID 504660
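Tetracycline-induced HEK293 TREx D1 cells, force-coupled to calcium signalling, were dye-loaded with a no-wash calcium kit. Compound was pin-added after a 10 s baseline. Fluorescence was read kinetically at 1 cycle/s for 180 s, with calcium rises flagged as agonism.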
D1 antag: antagonists of human D1 dopamine receptor. HEK293 TREx D1 cells, calcium flux, dopamine EC80; active compounds read low. 3.2% of 360,000 active. P21728. AID 504652. activity change, negative = inhibition, % at 10 µM; in the data active = activity change below about -30%
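Tetracycline-induced HEK293 Trex D1 cells, force-coupled to calcium, dye-loaded; compounds added and read 180 s, then EC80 dopamine added and calcium flux tracked kinetically another 180 s.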
D1 PAM: enhances dopamine response at the human D1 receptor | P21728 | HEK293 TREx D1 cells, calcium flux, dopamine EC20 potentiation | potentiation, % at 10 µM | 0.036% of 360,000 active; in the data active = potentiation above about 30%
Epigenetic derep: derepresses silenced GFP reporter in murine cells. murine LDR cells, GFP reporter derepression, 30 h. Potency, µM (top dose mostly 53.9 µM), most hits filed as activators. 0.2% of 280,000 active. AID 1865; active = well fitted activation curve with a large enough effect; also: nearly all actives have a fitted effect of over 60% in size
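Readout is the number of GFP-expressing murine LDR cells, counted by cytometry following washing. Cells were treated with compound for 30 h at 37 C; the stably integrated CMV-GFP locus is normally silent.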
TRHR ag: TRH receptor (human) agonism. 0.18% of 360,000 active. AID 493084. P34981. TRHR cells, calcium flux fluo-8, FDSS agonist mode. activation, % at 2 µM
Target sequence (P34981 whole entry, looked up): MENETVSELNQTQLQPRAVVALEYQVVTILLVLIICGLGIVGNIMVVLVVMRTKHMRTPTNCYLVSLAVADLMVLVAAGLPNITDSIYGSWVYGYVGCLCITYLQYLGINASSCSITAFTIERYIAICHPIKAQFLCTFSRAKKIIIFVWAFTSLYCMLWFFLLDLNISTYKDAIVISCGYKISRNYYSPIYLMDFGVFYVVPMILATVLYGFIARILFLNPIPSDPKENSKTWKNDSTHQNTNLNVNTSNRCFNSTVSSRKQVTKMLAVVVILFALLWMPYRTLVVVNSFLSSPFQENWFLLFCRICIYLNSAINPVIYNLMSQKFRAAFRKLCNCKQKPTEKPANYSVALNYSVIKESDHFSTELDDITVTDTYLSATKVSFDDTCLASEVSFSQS
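TRHR-expressing cells, plated overnight in medium with 10% serum, were loaded with fluo-8 calcium dye at room temperature. After a 10 s baseline, library compound was pin-added and calcium release was recorded kinetically (ex 480/em 530) as agonist response.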
TRHR enhancer: TRH receptor (human) allosteric enhancement; TRHR cells, fluo-8 calcium fluorescence, EC20 TRH enhancement; enhancement, % at 2 µM; 0.66% of 360,000 active; in the data active = enhancement above about 30%
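TRHR-expressing cells loaded with fluo-8 calcium dye were read kinetically (ex 480/em 530) during compound addition, then stimulated with an EC20 of TRH (10 nM final). Enhancement of the Gq-mediated intracellular calcium response was scored.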
Of the large screens only hits and unclear results are named; the others gave an inactive call; ! = a repeat was not active. Rule as the data show it, unless noted: active = activation above about 30%; inactive = the rest.

CC(=O)c1cccc(NC(=O)CCn2nc(C)c(S(=O)(=O)N(C)C)c2C)c1	D1 antag -47.1
O=C(NC(=S)NNC(=O)c1ccc(Cl)cc1Cl)c1cccnc1	none
O=S(=O)(Cc1ccc(Cl)cc1)N1CCCC1	D1 antag -74
CC(=O)Nc1nnc(/C=C/c2cccc([N+](=O)[O-])c2)s1	D1 antag -54 (no result: Epigenetic derep)
Nc1nc(Nc2ccccc2)nc2c1ncn2[C@@H]1O[C@@H](CO)[C@H](O)[C@H]1O	none (no result: D1 ag, D1 antag, D1 PAM, TRHR ag, TRHR enhancer)
Cc1ccc(S(=O)(=O)NCC(=O)N(CC(=O)NCc2ccco2)C2CCCC2)cc1	D1 antag -38 (no result: Epigenetic derep)
COC(=O)c1ccc(NC(=O)CC2C(=O)N(c3ccccc3)C(=O)N2Cc2ccco2)cc1 (centres undefined)	none
COc1cccc(CN(Cc2cccnc2)S(=O)(=O)c2ccc(-n3cnnn3)c(C)c2)c1	D1 antag -32
COc1ccccc1NC(=O)c1ccc(S(=O)(=O)N2CCCC2)cc1	none
N#Cc1ccc(-c2ccc(OCC(=O)Nc3cccnc3)cc2)cc1	D1 antag -45 (no result: Epigenetic derep)
COc1ccccc1NC(=O)c1ccc(NC(=O)CSc2ncn[nH]2)cc1	D1 antag -44.7
CC1=NN(C(=O)c2ccc(Cn3cc([N+](=O)[O-])cn3)cc2)C(O)(C(F)(F)F)C1 (centres undefined)	D1 ag 42
Clc1ccc(CN2C3=NCCN3c3ccccc32)cc1Cl	D1 ag 35
CCOCCc1nnc(NC(=O)C(=O)c2cc(C)n(-c3cccc(C)c3)c2C)s1	none
CCCOc1cccc(C(=O)N(Cc2ccc(C)o2)C2CCS(=O)(=O)C2)c1 (centres undefined)	none
CC(C)CC1C(C#N)=C(N)SC(N)=C1C#N	D1 ag 38.4
CSc1ccc(COC(=O)CCS(=O)(=O)c2ccc(C)cc2)cc1	none (no result: Epigenetic derep)
Cc1ccc(S(=O)(=O)N2CCCCC2)cc1	none (no result: Epigenetic derep)
COc1cccc(NC(=O)c2c(C)nn(-c3cccc(C)c3)c2-n2cccc2)c1	none
O=C(Cc1nnc(-c2cc3ccccc3[nH]2)o1)Nc1cc(C(F)(F)F)ccc1Cl	none (no result: Epigenetic derep)
Cc1ccc(OCCn2c(C3CC(=O)N(Cc4ccc(F)cc4)C3)nc3ccccc32)c(C)c1 (centres undefined)	none
C=CCN1C(=O)C2(NNc3ccccc3O2)c2ccccc21 (centres undefined)	D1 ag 45, Epigenetic derep inconclusive
Cc1ccc(C23CC4CC(CC(NC(=O)NCCN(C)C)(C4)C2)C3)cc1	none
COc1ccc(COC(=O)N/N=C2/C[C@@H](O)[C@@H](O)[C@@H]3[C@@H]4C(=O)N(C(C)(C)C)C(=O)[C@H]4CC[C@@H]23)cc1	none (no result: D1 ag, D1 antag, D1 PAM, TRHR ag, TRHR enhancer)
Cc1ccccc1NC(=O)Cn1nc(-c2ccc(F)cc2)c2cnc3ccccc3c21	D1 antag -37
CCOC(=O)c1c(CSCc2ccccc2)oc2ccc(O)c(CN(C)C)c12	D1 ag 36
c1ccc(-n2nnnc2SCCCSc2nc3ccccc3s2)cc1	TRHR enhancer 34
Cc1ccc(S(=O)(=O)N2CCOCC2)cc1NC(=O)COC(=O)CCC(=O)c1ccc(F)cc1	D1 antag -30.9 (no result: Epigenetic derep)
CC(C)[C@H](NC(=O)OCc1ccccc1)C(=O)OCC(=O)NCCc1ccccc1	none (no result: Epigenetic derep)
Cc1onc(-c2ccccc2)c1C(=O)NNC(=O)c1ccccc1	none (no result: Epigenetic derep)
CC1CCN(S(=O)(=O)c2ccc3c(ccc(=O)n3CC(=O)Nc3ccc(C(C)C)cc3)c2)CC1	none
COc1ccc(OC)c2sc(N3CCN(C(=O)C4CC4)CC3)nc12	none (no result: D1 antag)
Cc1cccc2cc(CN(CCCN(C)C)C(=S)NCCc3ccccc3)c(=O)[nH]c12	D1 ag 31
COc1ccc(OC)c(-c2csc(NC(=O)Cc3ccccc3OC)n2)c1	none (no result: D1 PAM, Epigenetic derep)
O=C1c2ccccc2C(=O)N1CCCCSc1nnnn1-c1ccccc1	D1 ag 71, D1 antag -30
COc1ccc(-n2c(COc3cccc4ccccc34)nnc2SCC(=O)NCc2ccco2)cc1	D1 antag -34
CCOC(=O)CSc1nc2cc3c(cc2c(=O)n1CCCC(=O)NCCc1ccc(OC)c(OC)c1)OCO3	none
CCCNS(=O)(=O)c1ccc(NC(=O)Cc2cccs2)cc1	D1 antag -33
COc1ccc(C(=O)c2cn(CC(=O)Nc3cc(OC)cc(OC)c3)c3ccc(OC)cc3c2=O)cc1	none
N=c1c(C(=O)NCC2CCCO2)cc2c(=O)n3ccccc3nc2n1CCCO (centres undefined)	none
CCOc1ccc(N(C)S(=O)(=O)c2ccc3[nH]cc(C(=O)NCC(OC)OC)c(=O)c3c2)cc1	none (no result: Epigenetic derep)
c1cc2c(cc1C1=NNC(=NC3CC3)SC1)OCCO2	Epigenetic derep 28µM
CCc1cn(C2CC(O)C(CO)O2)c(=O)[nH]c1=O (centres undefined)	D1 antag -34.7 (no result: Epigenetic derep)
COc1ccc(-c2cn3nc(N4CCCC(C(=O)NCc5ccc(Cl)cc5)C4)sc3n2)cc1 (centres undefined)	none
Cn1c(COc2ccccc2O)[n+](C)c2ccccc21	none (no result: Epigenetic derep)
CC(C)N1CCN(Cc2ccncc2)CC1CCO (centres undefined)	none
Cc1ccsc1/C=C/c1n[nH]c(=O)c(C#N)c1C	D1 antag -32.8 (no result: Epigenetic derep)
N#C/C(=C\c1cccc(NC(=O)c2ccccc2Cl)c1)C(=O)NCCc1ccccc1	Epigenetic derep inconclusive, TRHR enhancer 35
COc1ccc(NC2=NCC(Cc3ccc(Br)cc3)S2)cc1 (centres undefined)	D1 ag 31.8
Clc1ccccc1N=C1SCCS1	D1 ag 36.1
CC(=O)N1N=C(c2cccc([N+](=O)[O-])c2)OC1(C)CC(=O)Nc1ccccc1 (centres undefined)	D1 antag -77.4
O=C(c1ccc2ccccc2c1)C1CCCN(S(=O)(=O)c2cccnc2)C1 (centres undefined)	D1 antag -53
Cc1cc(C)c2nc(N3CCCC(C(=O)NCCCN4CCOCC4)C3)sc2c1 (centres undefined)	none
COc1ccc(CNC(=O)CCSc2ccc(F)cc2)cc1OC	D1 antag -40
COc1ccc(C(=O)Nc2nc3n(n2)C(c2ccccc2)C=C(c2ccccc2)N3)cc1 (centres undefined)	D1 ag 32
COc1ccc(C2CC(=O)c3cc(-c4nc(-c5cccc(Cl)c5)cs4)c(=O)[nH]c3C2)cc1OC (centres undefined)	none
